The text below walks through data of PubChem BioAssay.

A short description of assay [1]: viability loss in pontine glioma line – cell-based, JHH-DIPG-1, MIPE4.0, CellTiter-Glo, qHTS, dose response (AID 1347062; cut-off not given, nearly all actives have AC50 up to about 27 µM). Particulars: JHH-DIPG-1 viability, CellTiter-Glo ATP luminescence. A general note: ATP-based viability assays read luminescence as a measure of living cells.
Assay [2] can be described thus: viability loss in pontine glioma line – cell-based, SU-DIPG-XIII, MIPE5.0, CellTiter-Glo, qHTS, dose response (AID 1347064; cut-off not given, nearly all actives have AC50 up to about 23 µM). Particulars: CellTiter-Glo ATP luminescence.
Assay [3] is described as follows: viability loss in pontine glioma line – cell-based, SU-DIPG-XXV, MIPE5.0, CellTiter-Glo, qHTS, dose response (AID 1347065; cut-off not given, nearly all actives have AC50 up to about 26 µM;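 further: cells exposed to compound for 48 hours before ATP readout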). Particulars: CellTiter-Glo ATP luminescence.
The nature of assay [4]: growth inhibition of DIPG cells – cell-based, MIPE4.0 library, CellTiter-Glo luminescence, qHTS (AID 1347066; cut-off not given, nearly all actives have AC50 up to about 30 µM;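 further: cells exposed to compound for 48 hours before readout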). Conditions: SU-DIPG-VI viability, CellTiter-Glo ATP luminescence.
Assay [5] in a line: JHH-DIPG-1 glioma cell viability, MIPE5.0 library, CellTiter-Glo luminescence, qHTS (AID 1347067; cut-off not given, nearly all actives have AC50 up to about 26 µM;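 further: cells exposed to compound for 48 hours before readout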). Particulars: JHH-DIPG-1 glioma viability, CellTiter-Glo ATP luminescence.
Assay [6] is described as follows: growth inhibition of DIPG cells – cell-based, MIPE5.0 library, qHTS (AID 1347068; cut-off not given, nearly all actives have IC50 up to about 30 µM). Conditions: SU-DIPG-XXV viability. On the technique in general: Quantitative high-throughput screening tests each substance at several concentrations.
The nature of assay [7]: blockers of cellular phospholipid synthesis – cell-based, LOPAC library, screen 4, primary screen (AID 1347384; call rule not given here). Conditions: animal cells, phospholipid biosynthesis inhibition screen; at 10 µM.
In assay [8] the target is NAD(+) hydrolase SARM1 (Homo sapiens) (UniProt Q6SZW1). As to the kind of experiment: blocking NAD cleavage by SARM1 SAM-TIR – cell lysate, NAD-Glo luminescence (AID 1508614;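 active means compound whose remaining NAD level is above about 45 nM, limit read from the data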). Particulars: SAM-TIR HEK293T lysate NADase, at 1 µM, stronger effect = higher value.
Assay [9] in a line: galactose survival enhancers in mitochondrial complex I cybrids – cell-based, galactose medium, ATP luminescence, primary screen (AID 1645843).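 Further: positive z means more ATP and so rescue of galactose-driven cybrid death.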 Particulars: complex I mutant cybrid cells, 72 h, stronger effect = higher value.
For assay [10], the system named is Aerobactin synthetase IucA (Klebsiella pneumoniae). Description: inhibition of K. pneumoniae IucA enzyme – biochemical, Tocris library, absorbance (AID 1345561; call rule not given here;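 further: 100% = enzyme without compound and 0% = no enzyme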). Particulars: purified IucA enzyme assay, absorbance (OD) read-out; stronger effect = lower value;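 tested at 8 µM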.
A short description of assay [11]: viability loss in pontine glioma line – cell-based, SU-DIPG-XVII, MIPE5.0, CellTiter-Glo, qHTS, dose response (AID 1347060; cut-off not given, nearly all actives have AC50 up to about 26 µM;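 on AC50: cells exposed to compound for 48 hours before viability readout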). Conditions: CellTiter-Glo ATP luminescence.
The nature of assay [12]: compounds altering HSF1 focus formation in cells – imaging, Selleck Cancer Library (AID 1347162; in the data active means plate-normalised HSF1 focus index below about 0.46). Conditions: human cells, HSF1 nuclear foci imaging, at 10 µM; SSMD: measured here: HSF1 foci SSMD mean; cell count: measured here: cell number; plate-normalised HSF1 focus index: stronger effect = lower value.
Assay [13] has as its target Mitogen-activated protein kinase 7 (Homo sapiens) (UniProt Q13164). As to the kind of experiment: Gal4-ERK5 driven luciferase induction – cell-based, HTS, primary screen (AID 1508626;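 active means luciferase signal above three times the same-plate solvent-only control wells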;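 further: luciferase driven by Gal4-ERK5 fusion binding five Gal4 sites before minimal TATA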). Particulars: HeLa Gal4-ERK5 transactivation, 18 h, at 5 µM, stronger effect = higher value.
The subject of assay [14] is Neuropilin-2 / VEGF-C interaction (human). Description: small molecules blocking Neuropilin-2/VEGF-C interaction – biochemical, microplate binding format, z-score (AID 743281; call rule not given here). Particulars: microplate NRP2/VEGF-C binding assay; stronger effect = lower value.
Assay [15] can be described thus: viability loss in pontine glioma line – cell-based, SU-DIPG-XIII, MIPE4.0, CellTiter-Glo, qHTS, dose response (AID 1347061; cut-off not given, nearly all actives have AC50 up to about 37 µM;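 further: cells exposed to compound for 48 hours before readout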). Conditions: CellTiter-Glo ATP luminescence.
Assay [16] in a line: viability loss in pontine glioma line – cell-based, SU-DIPG-IV, MIPE4.0, CellTiter-Glo, qHTS, dose response (AID 1347063; cut-off not given, nearly all actives have AC50 up to about 30 µM;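 further: compound exposure lasted 48 hours before the viability readout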). Particulars: CellTiter-Glo ATP luminescence.
Assay [17] in a line: growth inhibition, single agent or in combination, cell-based, chromothripsis tumors, cisplatin or BGB combos (AID 1671449; in the data active means inhibition above about 80%;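 further: cells exposed for 96 hours; 0% = vehicle DMSO and 100% = killing by high DMSO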). Particulars: LFS_MB_P medulloblastoma cells.
A short description of assay [18]: growth inhibition, single agent and combos, cell-based, chromothripsis tumors, cisplatin or BGB combos (AID 1671450; in the data active means inhibition above about 80%;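 further: cells exposed to compound for four days; 0% = vehicle DMSO and 100% = cell killing by high DMSO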). Particulars: HDN33 neuroblastoma cells, stronger effect = higher value.
A short description of assay [19]: growth inhibition, single agents and combos, ICB984, cell-based, cisplatin or BGB combos, synergistic combos for chromothripsis tumors (AID 1671451; call rule not given here;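 further: cells exposed for 96 hours before readout; 0% = vehicle DMSO and 100% = killing by high DMSO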). Particulars: ICB984 medulloblastoma cells, drug combinations, stronger effect = higher value.
Assay [20] can be described thus: growth inhibition, single agents and combos, HTB85, cell-based, BGB or cisplatin IC20 combos, synergistic combos for chromothripsis tumors (AID 1671453; in the data active means inhibition above about 80%;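 further: cells exposed for 96 hours before readout; 0% = vehicle DMSO and 100% = high DMSO killing control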). Particulars: HTB85 osteosarcoma cells, drug combinations, stronger effect = higher value.

Where “and” joins values, the source holds several entries; their conditions need not be identical. Equal entries are not always repeated. Records with an inconclusive call do not appear. Calls of active or inactive are those of the source.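 How the source made its calls, unless noted: active means z-score of at least 1.8 in each of two replicates, scored against plate mean and spread of sample wells; inactive means the rest.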

Sequence of NAD(+) hydrolase SARM1 (Homo sapiens) (Q6SZW1 whole entry, looked up): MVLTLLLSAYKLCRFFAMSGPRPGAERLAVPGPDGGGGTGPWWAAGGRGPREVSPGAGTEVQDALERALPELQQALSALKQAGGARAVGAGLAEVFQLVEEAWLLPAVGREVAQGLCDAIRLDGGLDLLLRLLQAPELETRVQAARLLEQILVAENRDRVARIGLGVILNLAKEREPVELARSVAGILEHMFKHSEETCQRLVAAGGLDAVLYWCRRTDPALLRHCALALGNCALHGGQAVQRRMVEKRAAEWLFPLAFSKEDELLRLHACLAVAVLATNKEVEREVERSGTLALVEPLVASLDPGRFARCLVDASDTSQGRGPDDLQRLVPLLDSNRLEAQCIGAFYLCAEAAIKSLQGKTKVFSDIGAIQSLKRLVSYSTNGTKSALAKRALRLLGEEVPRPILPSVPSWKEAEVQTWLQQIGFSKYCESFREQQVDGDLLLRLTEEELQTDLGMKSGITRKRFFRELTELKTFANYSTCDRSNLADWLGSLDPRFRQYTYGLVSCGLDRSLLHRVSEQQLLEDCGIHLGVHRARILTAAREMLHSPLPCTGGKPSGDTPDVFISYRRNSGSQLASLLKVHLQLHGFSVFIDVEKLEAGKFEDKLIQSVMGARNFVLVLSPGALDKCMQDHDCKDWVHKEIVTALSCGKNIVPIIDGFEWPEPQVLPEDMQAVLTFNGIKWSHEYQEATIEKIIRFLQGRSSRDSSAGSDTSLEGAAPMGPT
Sequence of Mitogen-activated protein kinase 7 (Homo sapiens) (Q13164 whole entry, looked up, the tested form may be a part): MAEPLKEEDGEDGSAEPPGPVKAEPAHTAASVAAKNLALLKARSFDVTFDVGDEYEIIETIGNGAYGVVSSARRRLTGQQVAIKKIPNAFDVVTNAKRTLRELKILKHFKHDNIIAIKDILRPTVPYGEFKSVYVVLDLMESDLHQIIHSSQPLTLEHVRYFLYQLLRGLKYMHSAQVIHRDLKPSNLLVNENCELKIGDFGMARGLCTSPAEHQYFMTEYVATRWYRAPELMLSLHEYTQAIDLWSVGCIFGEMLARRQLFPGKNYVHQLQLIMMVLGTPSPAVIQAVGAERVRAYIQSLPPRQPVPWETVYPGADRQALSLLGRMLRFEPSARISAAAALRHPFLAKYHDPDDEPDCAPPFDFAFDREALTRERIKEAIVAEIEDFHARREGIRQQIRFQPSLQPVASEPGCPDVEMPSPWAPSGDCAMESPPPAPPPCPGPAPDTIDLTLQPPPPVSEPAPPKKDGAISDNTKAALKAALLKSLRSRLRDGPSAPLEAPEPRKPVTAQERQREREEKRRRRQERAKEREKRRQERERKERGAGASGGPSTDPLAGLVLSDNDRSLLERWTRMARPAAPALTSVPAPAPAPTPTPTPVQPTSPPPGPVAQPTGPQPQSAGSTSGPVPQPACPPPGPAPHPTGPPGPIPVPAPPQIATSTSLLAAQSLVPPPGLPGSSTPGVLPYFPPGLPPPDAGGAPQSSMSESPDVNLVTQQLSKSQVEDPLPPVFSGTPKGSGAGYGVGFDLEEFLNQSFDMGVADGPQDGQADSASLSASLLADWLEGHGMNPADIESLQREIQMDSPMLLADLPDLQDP

As to `Cc1cnc(C(=O)NCCc2ccc(S(=O)(=O)NC(=O)NC3CCCCC3)cc2)cn1`, the molecule was classed as inactive in assay [1], in assay [2], in assay [3], in [4], in assay [5] and in assay [6]. Also, the outcome in assay [7] was inactive. In assay [8], the remaining NAD was 10 nM (inactive). Besides, in assay [9], the z-score was 1.17 (inactive) and 0.66 (inactive) and 1.06 (inactive).
On to `O=C(c1ccc(OCCN2CCCCC2)cc1)c1c(-c2ccc(O)cc2)sc2cc(O)ccc12`, for which the remaining activity (commonly the signal under treatment as a percentage of the control signal) in assay [10] is 120% (inactive). In addition, the outcome in assay [11], in assay [5] and in assay [7] was inactive. Besides, the SSMD in assay [12] was 2.22. Besides, the cell count in [12] came out at 6850. The plate-normalised HSF1 focus index in assay [12] was 1.11 (inactive). Also, in assay [8], the remaining NAD is 10 nM (inactive). The luciferase signal in assay [13] is 76 AU (inactive).
Consider `CN(C)CCOc1ccc(/C(=C(/CCCl)c2ccccc2)c2ccccc2)cc1`, for which the values for the z-score in [14] and in assay [9] were -0.537 (inactive) and -2.31 (inactive), respectively. Also, the outcome in assay [15], in [1] and in assay [4] was inactive. Also, the AC50 – broadly, the concentration giving half of the maximal activity seen – in assay [3] was 20.9 µM (active). For the same molecule, the SSMD in assay [12] was -11.1. The molecule further showed a cell count in assay [12] of 3260. Besides, the plate-normalised HSF1 focus index in [12] is 0.417 (inactive). Further, the remaining NAD in assay [8] is 10 nM (inactive).
As to `Nc1nc(Cl)nc2c1ncn2[C@H]1C[C@H](O)[C@@H](CO)O1`, in [14], the z-score was -0.302 (inactive). The half-maximal activity concentration (AC50) in [11] is 0.833 µM (active). Moreover, the molecule was called inactive in [15]. The outcome in assay [5] was inactive. In assay [6], the call was inactive. For the same molecule, in assay [12], the SSMD is -4.5, the cell count came to 6930 and the plate-normalised HSF1 focus index is 0.776 (inactive).
Consider `C=CCc1ccc(O)c(-c2ccc(O)c(CC=C)c2)c1`, for which the z-score was -0.759 (inactive) in [14] and -1.87 (inactive) in assay [9]. Also, the call in [15] was inactive. Besides, the AC50 in assay [16] is 23.5 µM (active).
On to `CC1CNc2c(cccc2S(=O)(=O)N[C@@H](CCCN=C(N)N)C(=O)N2CC[C@@H](C)C[C@@H]2C(=O)O)C1` (some centres not stated), for which the z-score in assay [14] was -1.46 (inactive); in assay [9] it was 0.59 (inactive). Moreover, the molecule was called inactive in [2], in assay [3], in assay [4], in [5] and in assay [6].
As for `CN(C)C1C(=O)C(C(N)=O)=C(O)C2(O)C(=O)C3=C(O)c4c(O)ccc(Cl)c4C(O)C3CC12` (configuration not stated), the z-score in [9] was -1.45 (inactive).
Regarding `O=C1C(c2c(O)[nH]c3ccccc23)=Nc2ccccc21`, the molecule was called inactive in assay [14], in [1], in assay [4], in assay [5] and in [6]. The half-maximal activity concentration (AC50) in [16] is 13.2 µM (active). Besides, the z-score in assay [9] is -0.25 (inactive).
For the molecule `NC(=O)c1ncn(C2OC(CO)C(O)C2O)n1` (configuration not stated), in [9], the z-score is 1.69 (inactive). Further, the inhibition – broadly, the change of the read-out against control, counted positive when it falls – in assay [17] (at 0.5 µM, stronger effect = higher value) was -16.1% (inactive); in [17] (measured here: combination with BGB IC20, at 0.005 µM), -16.5%; in assay [17] (measured here: combination with BGB IC40, at 0.005 µM), 25.4%; in [17] (measured here: combination with BGB IC40, at 0.05 µM), -2.38%; in assay [17] (measured here: combination with cisplatin, at 0.5 µM, stronger effect = higher value) it was -6.01%; in assay [17] (measured here: combination with cisplatin, at 5 µM, stronger effect = higher value) it was -20.9%. Besides, the inhibition in [18] (BGB combo, at 5 µM) is 31.2%; in [18] (at 0.5 µM), 2.73% (inactive); in assay [18] (cisplatin combo, at 5 µM), -8.56%; in [18] (measured here: with BGB IC20 combination, at 0.5 µM), 6.96%; in [18] (measured here: with cisplatin IC20 combination, at 0.5 µM), 2.48%; in assay [18] (single agent, at 5 µM) it was 14%. The inhibition is 3.66% in assay [19] (BGB IC20 combo, at 0.005 µM); -0.335% in [19] (BGB IC40 combo, at 0.005 µM); 6.2% in [19] (BGB IC40 combo, at 0.05 µM); -10.2% (inactive) in assay [19] (at 0.5 µM); 6.2% in assay [19] (cisplatin combo, at 0.05 µM); -6.29% in assay [19] (cisplatin combo, at 0.5 µM). Moreover, the inhibition in assay [19] (cisplatin combo, at 5 µM) is -17.4%; in assay [19] (measured here: 5 uM single agent, at 5 µM), -2.81%; in assay [20] (at 0.5 µM), 4.41% (inactive); in assay [20] (measured here: with BGB IC20, at 0.5 µM), -12.9%; in assay [20] (measured here: with BGB IC20, at 5 µM), 10.8%; in assay [20] (measured here: with cisplatin IC20, at 0.5 µM), 14.3%. For the same molecule, the inhibition in assay [20] (measured here: with cisplatin IC20, at 5 µM) is 0.254%; in assay [20] (single agent, at 5 µM) it was 2.26%.
With `CCOC(=O)[C@@H](CCc1ccccc1)N[C@@H](C)C(=O)N1CCC[C@H]1C(=O)O`, in [9], the z-score is 0.835 (inactive).
Turning to `O=C(O)C[C@H](O)C[C@H](O)/C=C/c1c(C2CC2)nc2ccccc2c1-c1ccc(F)cc1`, the call in [14], in [4] and in [6] was inactive. The concentration at half-maximal activity (AC50) in [3] and in [5] was 9.34 µM (active) in each case. The remaining NAD in assay [8] was 10 nM (inactive).
As to `CC(=O)OCC(=O)C12OC3(CCCC3)OC1CC1C3CCC4=CC(=O)C=CC4(C)C3(F)C(O)CC12C` (configuration not stated), the z-score in [9] is -1.46 (inactive).
For `CC(N)(Cc1ccc(O)c(O)c1)C(=O)O` (configuration not stated), the molecule was classed as inactive in assay [7]. Moreover, the z-score in assay [9] was -1.27 (inactive) and -1.07 (inactive).
